Bioassay records (PubChem)
SENP6 block: SENP6 protease inhibitors, primary screen, biochemical, luminescence, uHTS; Sentrin-specific protease 6 (Homo sapiens), Q9GZR1; Recombinant SENP6 catalytic domain, aminoluciferin luminescence; inhibition, % at 10 µM; 330,000 tested, 1.8% active; AID 2599, 2010;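 active means inhibition above about 50% at the single tested dose, limit read from the data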;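 further: plate controls were DMSO wells with enzyme for no effect and DMSO wells lacking enzyme for full effect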
EBI2 antag: EBI2 receptor antagonists, beta-arrestin recruitment, primary screen, cell-based, luminescence, 7a,25-OHC stimulation, uHTS; G-protein coupled receptor 183 (Homo sapiens), P32249; 7a,25-OHC stimulated; 360,000 tested, 0.81% active; AID 651636, 2012; inhibition, % at 5 µM; in the data active means inhibition above about 38%;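 further: enzyme fragment complementation signal reports receptor beta-arrestin coupling in cells; 0% = agonist plus DMSO wells and 100% = wells without agonist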
SENP7 inh: SENP7 protease inhibitors, primary screen, biochemical, luminescence, uHTS; inhibition, % at 5 µM; AID 434973, 2010; Sentrin-specific protease 7 (Homo sapiens), Q9BQF6; 330,000 tested, 1.5% active; recombinant SENP7, Z-RLRGG-aminoluciferin luminescence, 40 min;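 active means inhibition above about 50% at the single test dose, limit read from the data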;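 further: plate controls were DMSO with enzyme for no effect and no enzyme buffer wells for full effect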
Target sequence (Q9BQF6 706-1050 limits assumed): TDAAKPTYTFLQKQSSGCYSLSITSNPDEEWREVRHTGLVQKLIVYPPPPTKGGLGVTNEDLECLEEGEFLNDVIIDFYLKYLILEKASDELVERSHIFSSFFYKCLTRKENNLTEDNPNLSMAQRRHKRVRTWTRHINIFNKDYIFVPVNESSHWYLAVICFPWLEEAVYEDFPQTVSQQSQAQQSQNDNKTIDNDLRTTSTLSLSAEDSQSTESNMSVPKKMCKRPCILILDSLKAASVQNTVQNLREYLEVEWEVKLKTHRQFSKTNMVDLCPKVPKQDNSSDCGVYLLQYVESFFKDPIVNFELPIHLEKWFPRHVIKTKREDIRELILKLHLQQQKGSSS
SENP8 block-1: human SENP8 protease inhibitors, primary screen, biochemical, fluorescence, Nedd8 protein substrate, uHTS; 360,000 tested, 0.64% active; recombinant SENP8; inhibition, % at 20 µM; AID 602440, 2012; in the data active means inhibition mostly above about 40%, no sharp cut-off; inactive means mostly below about 27%
Target sequence (Q96LD8 whole entry, looked up): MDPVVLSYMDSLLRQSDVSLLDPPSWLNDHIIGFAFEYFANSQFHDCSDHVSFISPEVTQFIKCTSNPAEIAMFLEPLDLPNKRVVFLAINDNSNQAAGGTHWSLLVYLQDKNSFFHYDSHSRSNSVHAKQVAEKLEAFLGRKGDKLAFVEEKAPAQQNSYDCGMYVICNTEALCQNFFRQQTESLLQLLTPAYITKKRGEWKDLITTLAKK
AHR activator: AHR activators, primary screen, cell-based, luminescence, luciferase reporter, human | Aryl hydrocarbon receptor (Homo sapiens), P35869 | AHR-responsive luciferase reporter cells | activation, % at 5 µM | 320,000 tested, 2.5% active | AID 2796, 2010; in the data active means activation above about 47%;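 further: 0% = vehicle wells and 100% = reference agonist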
SENP8 block-2: SENP8 protease inhibitors, primary screen, biochemical, luminescence | purified SENP8, Z-RLRGG-aminoluciferin cleavage | inhibition, % at 10 µM | 330,000 tested, 1.2% active | AID 2540, 2010; in the data active means inhibition above about 50%
EBI2 conf: EBI2 antagonist hit retest, beta-arrestin, confirmation, cell-based, single concentration, luminescence, 7a,25-OHC stimulation. shares compounds with EBI2 antag. 7a,25-OHC antagonism. inhibition, % at 5 µM. 2,400 tested, 29% active;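 active means inhibition of at least 50%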
EBI2 agonist: EBI2 agonist activity of antagonist hits, confirmation, counter-screen for EBI2 antagonist project, cell-based, single concentration, agonist mode, luminescence | AID 652000, 2013 | EBI2-expressing cells, 60 min; 0% vehicle, 100% 7α,25-dihydroxycholesterol control | shares compounds with EBI2 antag | activation, % at 5 µM | 2,400 tested, under 10 active;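 active means activation of at least 50%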
bGal cs: E. coli beta-galactosidase enzyme inhibition, confirmation, counter-screen for EBI2 antagonist project, biochemical, luminescence, single concentration; shares compounds with EBI2 antag; purified beta-galactosidase, luminescent Galacton Star, 15 min; inhibition, % at 5 µM; 2,400 tested, 1% active;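 active means replicate-average signal at least 3 plate SD below neutral wells, shown as high inhibition, flagging enzyme-inhibiting false positives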;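 further: 0% = DMSO wells with enzyme and 100% = wells lacking enzyme; higher means stronger loss of beta-gal luminescence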
Starred values were filed as active, the others as inactive. Most compounds without a hit are left out; they make up all but 5% or so of the library.

CN(C)C(=O)c1ccc(NC(=O)CN2C(=O)NC3(CCCc4ccccc43)C2=O)cc1 (stereo unspecified) was read as SENP6 block -2, EBI2 antag 3, SENP7 inh 1, SENP8 block-1 19, AHR activator 1 and SENP8 block-2 -2.
Cc1ccc(C2CC(c3ccc(Cl)cc3)=NNC2=O)cc1 (stereo unspecified) was read as SENP6 block -10, EBI2 antag 50*, SENP7 inh 4, SENP8 block-1 22, AHR activator 0, SENP8 block-2 -3, EBI2 conf 44, EBI2 agonist 0 and bGal cs 8.
For COC(=O)c1cc(=O)n(CCc2ccc(OC)c(OC)c2)c(=Nc2ccc(F)c(Cl)c2)s1 the results were SENP6 block -8, EBI2 antag 63*, SENP7 inh 2, SENP8 block-1 24, AHR activator 5, SENP8 block-2 -1, EBI2 conf 62*, EBI2 agonist -1 and bGal cs -8.
`COc1ccc(C(=O)Nc2nnc(CCS(=O)(=O)c3ccc(C)cc3)s2)cc1` gave SENP6 block -6, EBI2 antag -2, SENP7 inh 0, SENP8 block-1 12, AHR activator 3 and SENP8 block-2 2.
For COc1cc(OC)cc(C(=O)N[C@H](C(=O)NCc2cccs2)C(C)C)c1 the results were SENP6 block 9, EBI2 antag 2, SENP7 inh 6, SENP8 block-1 16, AHR activator 3 and SENP8 block-2 -1.
Screening O=C1CCN(Cc2ccccc2)C=C1c1ccc(Cl)cc1 returned SENP6 block -7, EBI2 antag 66*, SENP7 inh 3, SENP8 block-1 -3, AHR activator 26, SENP8 block-2 4, EBI2 conf 58*, EBI2 agonist -1 and bGal cs -10.
For COc1ccc2cc(C(=O)N3CCN(Cc4ccc5c(c4)OCO5)CC3)[nH]c2c1 the results were SENP6 block -10, EBI2 antag 86*, SENP7 inh 1, SENP8 block-1 -47, AHR activator 39, SENP8 block-2 1, EBI2 conf 59*, EBI2 agonist 0 and bGal cs 6.
CCCCn1c2ccc(F)cc2c2nnc(SCCN3CCOCC3)nc21 was read as SENP6 block -27, EBI2 antag 63*, SENP7 inh -5, SENP8 block-1 8, SENP8 block-2 -12, EBI2 conf 31, EBI2 agonist 0 and bGal cs 9.
`COc1ccc(CNC(=O)c2cncc(Br)c2)cc1` gave SENP6 block -3, EBI2 antag 16, SENP7 inh -1, SENP8 block-1 20, AHR activator 4 and SENP8 block-2 4.
For CCCCN1C(=O)C(CC(=O)NC2CCCC2)CC(C(=O)N2CCCCCC2)=C1C (stereo unspecified) the results were EBI2 antag -3 and SENP8 block-1 11.
Screening O=C(Cc1cc(C(F)(F)F)cc(C(F)(F)F)c1)Nc1c(-c2ccccc2)[nH][nH]c1=O returned EBI2 antag -5 and SENP8 block-1 14.
CCC(=O)Nc1ccc(C(=O)Nc2ccc3c(c2)OCO3)cc1 was read as SENP6 block -15, EBI2 antag 11, SENP7 inh -8, SENP8 block-1 13, AHR activator -3 and SENP8 block-2 -6.
Screening COc1cccc(NC(=O)Cn2c3ccccc3c3nc4n(c(=O)c32)CCCS4)c1 returned SENP6 block 1, EBI2 antag 83*, SENP7 inh -10, SENP8 block-1 -180, AHR activator 2, SENP8 block-2 -5, EBI2 conf 50, EBI2 agonist 1 and bGal cs 4.
Screening CCOC(=O)CN1C(=O)S/C(=C/c2ccc(C)o2)C1=O returned SENP6 block 12, EBI2 antag -8, SENP7 inh -3, SENP8 block-1 16, AHR activator -5 and SENP8 block-2 4.
For COc1ccccc1-c1nc(C#N)c(N2CCN(c3ccccc3)CC2)o1 the results were SENP6 block -14, EBI2 antag -13, SENP7 inh -1, SENP8 block-1 -394, AHR activator 11 and SENP8 block-2 3.
O=C(CSc1ccc(Br)cc1)N1CCN(S(=O)(=O)c2ccccc2)CC1 was read as SENP6 block -14, EBI2 antag 90*, SENP7 inh -10, SENP8 block-1 -5, AHR activator -1, SENP8 block-2 -6, EBI2 conf 67*, EBI2 agonist 1 and bGal cs 6.
Cc1ccc(/C=N/NC(=O)CNC(=O)c2ccc(S(=O)(=O)N(C)C)cc2)cc1 was read as SENP6 block 4, EBI2 antag 45*, SENP7 inh 2, SENP8 block-1 22, AHR activator 1, SENP8 block-2 2, EBI2 conf 29, EBI2 agonist 0 and bGal cs 7.
Screening CCOC(=O)c1cc(-c2ccccc2)sc1N returned SENP6 block -6, EBI2 antag 46*, SENP7 inh -3, SENP8 block-1 -12, AHR activator 0, SENP8 block-2 -18, EBI2 conf 59*, EBI2 agonist 3 and bGal cs -1.
CCc1nc2ccc(C(=O)NCCC(C)C)cn2c1N(CC)CCOC was read as EBI2 antag -7 and SENP8 block-1 5.
O=C(COc1coc(CN2CCc3ccccc32)cc1=O)Nc1ccccc1 was read as SENP6 block -12, EBI2 antag 0, SENP7 inh 16, SENP8 block-1 15, AHR activator 6 and SENP8 block-2 -8.
COc1ccc(-n2c(Cc3cccn3C)nnc2SCC(=O)Nc2ccc(C)c(Cl)c2)cc1 was read as SENP6 block 3, EBI2 antag 47*, SENP7 inh -4, SENP8 block-1 31, AHR activator 1, SENP8 block-2 4, EBI2 conf 23, EBI2 agonist -1 and bGal cs 11.
Oc1ccc(Br)cc1CNc1cnc2ccccc2c1 was read as SENP6 block 6, EBI2 antag 8, SENP7 inh -7, SENP8 block-1 -330, AHR activator 5 and SENP8 block-2 -6.
`Cn1c2ccccc2c2cc(/C=C(\NC(=O)c3ccccc3)C(=O)O)ccc21` gave SENP6 block -7, EBI2 antag -4, SENP7 inh -3, SENP8 block-1 -32, AHR activator 13 and SENP8 block-2 -6.
